Measured values from PubChem BioAssay (NCATS).
Calls of active or inactive are those of the source. Calls follow the shape of the full dose curve.

Experiment: qHTS drug screen for cell cycle checkpoint inhibitors in PARPi-resistant BRCA-mutant ovarian cancer cell lines. (AID 1963452)
Conditions: PEO1/OlaR viability, CellTiter-Glo luminescence, 96 h; for Z-AUC: stronger effect = lower value
Summary of the method: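 PEO1, PEO4 and PEO1/OlaR ovarian cancer cells, 600 per well, exposed 96 h at 37C to a dilution series. Viability read by CellTiter-Glo luminescence, normalized to DMSO and empty wells; activity summarized as Z-AUC.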

[1] = measured here: PEO1 parental Z-AUC
Potency is read from the fitted curve at half-maximal effect.

Structure (SMILES) | Z-AUC | Z-AUC [1] | Z-AUC (measured here: PEO4 Z-AUC) | Potency
FC(F)(F)c1ccc(CNc2ccc(Cc3c[nH]c4ncc(Cl)cc34)cn2)cn1 | 1.12 (inactive) | 1.06 | 1.21 | 
c1ccc(-c2ccc(CNc3nc(-c4ccccn4)nnc3-c3ccccc3)cc2)cc1 | -1.09 (inactive) | -0.646 | -0.501 | 
O=C(Nc1ccnc(NC(=O)C2CC2)c1)c1c(Cl)cccc1Cl | -1.13 (inactive) | -0.966 | -0.923 | 
Cc1nnc(C[C@@H]2C=C(c3ccc(Cl)cc3)c3ccccc3-n3c(C)nnc32)o1 | 0.965 (inactive) | 0.533 | 0.589 | 
C=CC(=O)N1CCC(Oc2cc3c(Nc4ccc(Cl)c(Cl)c4F)ncnc3cc2OC)CC1 | -0.983 (inactive) | -1.08 | -0.834 | 
COc1cccc(OCCCN)c1-c1cc(Nc2cnc(C#N)cn2)n[nH]1 |  | -2.4 | -2.98 | 4.9 nM (active)
O=C(NCCCNC(=O)c1ccc[nH]c1=O)c1cc(-c2ccccc2)on1 | 0.194 (inactive) | 0.0234 | -0.178 | 
C[C@H](CN(C)C)Oc1nc(Nc2cc3cccc(Cl)c3cn2)cnc1C#N | -0.234 (inactive) | 0.15 | -0.249 | 
Cn1ncc(Cl)c1-c1cc(C(=O)NC(CN)Cc2ccc(F)c(F)c2)oc1Cl (stereo not drawn) | 0.713 (inactive) | 0.319 | 0.353 | 
O=C(Nc1ccc2[nH]nc(-c3ccncc3)c2c1)[C@@H]1CCN(CC(=O)N2CCN(c3ccc(-c4ncccn4)cc3)CC2)C1 | -0.198 (inactive) | -1.04 | -0.706 | 
CCOc1cc(C(C)(C)C)ccc1C1=N[C@@](C)(c2ccc(Cl)cc2)[C@@](C)(c2ccc(Cl)cc2)N1C(=O)N1CCN(CC(=O)N2CCOCC2)CC1 | -0.291 (inactive) | 0.35 | 0.188 | 
